Source: PubChem BioAssay (National Center for Advancing Translational Sciences (NCATS))
Only some compounds are listed: those with a hit (about 18% of all), similar ones and a draw of the others.
TDP1 cell CPT = qHTS for Inhibitors of human tyrosyl-DNA phosphodiesterase 1 (TDP1): qHTS in cells in presence of CPT; chicken DT40 Tdp1-/-;hTDP1 cells + 20 nM CPT, ATP luminescence, 48 h; Potency, µM (doses to about 46.2 µM), for inactives: at the top dose activity change, negative = growth inhibition, most hits filed as inhibitors; actives 12% (n = 420,000); AID 686979, 2013; also: nearly all actives have a fitted effect of over 55% in size
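Chicken DT40 Tdp1-/- cells stably complemented with human TDP1 were seeded at 400 cells/well in medium containing 20 nM camptothecin, exposed to pin-transferred compounds, and grown at 37 °C for at least 48 hr. Viability was read as ATP luminescence.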
TDP1 cell noCPT = qHTS for Inhibitors of human tyrosyl-DNA phosphodiesterase 1 (TDP1): qHTS in cells in absence of CPT; DT40 Tdp1-/- hTDP1 cells, no CPT, ATP luminescence, 48 h; Potency, µM (series often up to 46.2 µM), without a hit: top-dose activity change, negative = growth inhibition, actives largely listed as inhibitors; actives 15% (n = 420,000); AID 686978, 2013; also: nearly all actives have a fitted effect of over 55% in size
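Chicken DT40 Tdp1-/- cells stably complemented with human TDP1 were seeded at 400 cells/well with DMSO in place of 20 nM camptothecin. After compound pinning, cells grew at least 48 hr at 37 °C; viability read by CellTiter-Glo luminescence.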
TDP1 inh = qHTS Assay for Inhibitors of Tyrosyl-DNA Phosphodiesterase (TDP1); AID 485290, 2010; actives 0.28% (n = 350,000); Tyrosyl-DNA phosphodiesterase 1 (Homo sapiens), Q9NUW8; Potency, µM (highest dose often 130 µM), for the others: at the highest dose activity change, negative = inhibition, usual class: inhibitors; recombinant TDP1, AlphaScreen DNA substrate cleavage; also: nearly all actives have a fitted effect of over 40% in size
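E. coli-derived human Tdp1, 1 nM final. Cpd preinc 15 min RT; substrate 15 nM final, 5 min RT; AS bead mix 10 ug/ml final, 10 min RT. Signal loss = tyrosine-FITC cleavage. No-enzyme wells = max signal.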
KAT2A inh = qHTS Assay for Inhibitors of GCN5L2; actives 0.21% (n = 390,000); Histone acetyltransferase KAT2A (Homo sapiens), Q92830; AID 504327, 2011; GCN5L2 HAT assay, ThioGlo1 CoA-SH fluorescence; Potency, µM (doses to about 58.9 µM), without a hit: top-dose activity change, negative = inhibition, hits mostly inhibitors
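qHTS, 1536-well. 20nM enzyme, pH 7.5 HEPES/EDTA/Tween-20 buffer; 15 min compound preinc., RT. Start: 75uM H3(1-25), 70uM AcCoA, 50uM ThioGlo1. Read Ex340/Em540 at t=0 (autofluorescence flag) and t=20 min.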
PLK1 PBD block = qHTS for Inhibitors of PLK1-PDB (polo-like kinase 1 - polo-box domain): Primary Screen. Serine/threonine-protein kinase PLK1 (Homo sapiens), P53350. Plk1 PBD binding of FITC phosphopeptide, fluorescence polarization. Potency, µM, inactives show max response, negative = inhibition, actives largely listed as inhibitors. actives 2.8% (n = 360,000). AID 720504, 2013; also: series mostly up to about 57 µM; nearly all actives have a fitted effect of over 65% in size
VDR inhibitor = Inhibitors of the vitamin D receptor (VDR): qHTS | Vitamin D3 receptor (Homo sapiens), P11473 | VDR-SRC2-3 peptide fluorescence polarization, 2 h | Potency, µM, for the others: max response, negative = inhibition, hits mostly inhibitors | actives 0.93% (n = 400,000)
Target sequence (P11473 whole entry, looked up): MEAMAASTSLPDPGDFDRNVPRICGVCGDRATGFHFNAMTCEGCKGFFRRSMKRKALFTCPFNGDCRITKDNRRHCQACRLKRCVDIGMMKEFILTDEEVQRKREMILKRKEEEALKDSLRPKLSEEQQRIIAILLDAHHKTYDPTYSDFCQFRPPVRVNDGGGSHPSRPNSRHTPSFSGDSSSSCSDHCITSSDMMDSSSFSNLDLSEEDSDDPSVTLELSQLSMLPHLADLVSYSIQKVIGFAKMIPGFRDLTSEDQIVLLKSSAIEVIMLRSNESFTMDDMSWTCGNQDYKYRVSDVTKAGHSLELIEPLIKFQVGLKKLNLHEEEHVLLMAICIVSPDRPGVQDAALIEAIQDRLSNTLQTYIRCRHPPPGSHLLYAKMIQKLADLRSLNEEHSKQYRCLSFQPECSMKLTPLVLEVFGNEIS
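Inhibition of the VDR/SRC2-3 peptide interaction is quantified by fluorescence polarization. Compounds (23 nl, pintool) incubate with the reagents for 2 hours at ambient room temperature.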
The depositor's hits bear a star; ! = repeats disagree; [ ] = dose if it differs, or a comment. Calls follow the shape of the dose curve; as a rule, active = well fitted curve in the direction sought with a large enough effect; inconclusive = small, poorly fitted or top-dose-only effect, or another doubt; inactive = no such curve, though single readings can be large; an effect the other way counts as inactive or inconclusive. % is scaled to controls: 0 for no effect and ±100 for the full control effect; potency is read from the fitted curve at half-maximal effect.

Screening Cc1nc2c(=O)n(C)c(=O)nc-2n(C)n1 returned TDP1 cell CPT 0.411µM*, TDP1 cell noCPT 0.517µM*, TDP1 inh 5.7%, KAT2A inh -5.5%, PLK1 PBD block -14.2% and VDR inhibitor inconclusive.
For CC[C@]12C=CCN3CC[C@@]4(c5ccc(OC)cc5N(C)[C@H]4[C@@](O)(C(=O)OC)[C@@H]1OC(C)=O)C32 (stereo not given in full) the results were TDP1 inh 11.5%, KAT2A inh -18.1% and VDR inhibitor -3.0%.
Screening COc1cccc(CNCCc2cccc(F)c2)c1OC returned TDP1 cell CPT inconclusive, TDP1 cell noCPT inconclusive, KAT2A inh -3.9%, PLK1 PBD block 0.7% and VDR inhibitor 4.1%.
`CN1CCN(c2ccc(Cl)cc2N)CC1` gave TDP1 cell CPT -4.2%, TDP1 cell noCPT -25.0%, TDP1 inh -7.4%, KAT2A inh 0.2%, PLK1 PBD block -0.7% and VDR inhibitor -19.1%.
Screening CCCSc1cc(OC)c(CCN)cc1OC returned TDP1 cell CPT 1.84µM* and TDP1 cell noCPT 2.91µM*.
`CCOC(=O)c1ccccc1NC(=O)c1c(O)[nH]c(=S)[nH]c1=O` gave TDP1 cell CPT 0.9%, TDP1 cell noCPT -0.3%, PLK1 PBD block -7.5% and VDR inhibitor 2.4%.
For Fc1ccc2c(c1)nnn2C1CCN(Cc2nnnn2CCc2ccccc2)CC1 the results were TDP1 cell CPT inconclusive, TDP1 cell noCPT inconclusive, TDP1 inh 1.9%, KAT2A inh -0.6%, PLK1 PBD block -0.4% and VDR inhibitor 5.9%.
`CCOC(=O)c1cnc2c(ccc3ccccc32)c1Nc1ccc(C(C)=O)cc1` gave TDP1 cell CPT inconclusive, TDP1 cell noCPT 23.1µM*, KAT2A inh -1.5% and VDR inhibitor 2.3%.
CC[C@]1(O)CC(O[C@@H]2CC(N(C)C)C(O)C(C)O2)c2c(cc3c(c2O)C(=O)c2c(O)ccc(O)c2C3=O)C1C(=O)OC (stereo not given in full) was read as TDP1 cell CPT 1.46µM*, TDP1 cell noCPT 1.3µM*, TDP1 inh 9.6%[56.1 µM], KAT2A inh -7.1% and VDR inhibitor -23.7%.
Screening Cc1nn2c(=O)cc(COC(=O)c3ccccc3NC(=O)c3cccs3)nc2s1 returned TDP1 cell CPT 9.2µM*, TDP1 cell noCPT 10.3µM*, TDP1 inh -1.2%, KAT2A inh -10.6% and VDR inhibitor -3.4%.
For O=C(Cc1ccccc1)OCCN1CCCCC1 the results were TDP1 cell CPT -13.7%, TDP1 cell noCPT -2.8%, TDP1 inh 1.9%, KAT2A inh 0.5%, PLK1 PBD block -1.1% and VDR inhibitor 20.6%.
`c1ccc(C(c2ccccc2)c2ccncc2)cc1` gave TDP1 cell CPT inconclusive, TDP1 cell noCPT 20.6µM*, PLK1 PBD block 2.4% and VDR inhibitor -8.5%.
Screening CCC1OC(=O)CC(O)C(C)[C@@H](O[C@@H]2OC(C)[C@H](O[C@@H]3C[C@@](C)(O)C(O)C(C)O3)C(N(C)C)C2O)[C@H](CC=O)CC(C)C(=O)/C=C/C(C)=C/[C@@H]1COC1OC(C)C(O)C(OC)[C@@H]1OC (stereo not given in full) returned TDP1 inh 7.9%[56.1 µM], KAT2A inh 11.1% and VDR inhibitor -3.4%.
CCCNC(=O)C1(C)CCN(Cc2ccc3ccccc3c2Br)C1 (stereo not given) was read as TDP1 cell CPT inconclusive, TDP1 cell noCPT inconclusive and PLK1 PBD block -15.4%.
Screening CC1CCC(NC(=O)CN2CCN(S(=O)(=O)c3ccc(Br)s3)CC2)CC1 (stereo not given) returned TDP1 cell CPT 16.4µM*, TDP1 cell noCPT 16.4µM* and PLK1 PBD block 3.7%.
Screening C[C@H]1O[C@@H](O[C@H]2[C@@H](O)C[C@@H](O[C@H]3[C@@H](O)C[C@H](O[C@H]4CC[C@@]5(C)[C@H](CC[C@@H]6[C@@H]5CC[C@]5(C)[C@@H](C7=CC(=O)OC7)CC[C@]65O)C4)O[C@@H]3C)O[C@@H]2C)C[C@H](O)[C@@H]1O returned TDP1 cell CPT 0.316µM* and TDP1 cell noCPT 0.112µM*.
CCC[C@@](C)(COC(N)=O)COC(=O)NC(C)C was read as TDP1 inh 11.8%[21 µM], KAT2A inh 10.5%[21.4 µM] and VDR inhibitor 1.2%.
`CCN1C[C@@]2(COC(=O)c3ccccc3N3C(=O)CC(C)C3=O)CC[C@H](OC)[C@]34C5C[C@@H]6[C@@H](OC)C[C@@](O)(C5[C@H]6OC)[C@@](O)(C13)[C@@H](OC)C24` (stereo not given in full) gave TDP1 cell CPT -6.3%, TDP1 cell noCPT -0.4%, TDP1 inh -9.0%[56.1 µM], KAT2A inh -18.9%[0.501 µM] and VDR inhibitor -0.4%.
`CCOP(=O)(/C=C(\Cl)c1ccccc1)C(O)c1ccc(F)cc1` (stereo not given) gave TDP1 cell CPT inconclusive, TDP1 cell noCPT 16.4µM*, KAT2A inh -14.5%, PLK1 PBD block 21.2µM* and VDR inhibitor inconclusive.
For O=c1[nH]c2ccccc2n1C1CCN(C(c2nnnn2C2CCCCC2)C2CC2)CC1 (stereo not given) the results were TDP1 cell CPT inconclusive, TDP1 cell noCPT 14.6µM* and PLK1 PBD block -5.0%.
Screening CC(C)CNC(=O)c1c(N)n(Cc2ccco2)c2nc3ccccc3nc12 returned TDP1 cell CPT inconclusive, TDP1 cell noCPT inconclusive, TDP1 inh 0.0%, KAT2A inh -8.5%, PLK1 PBD block -26.1% and VDR inhibitor -28.2%.
`COc1cc2c(cc1O)C(CCc1ccc(Cl)cc1)N(C)CC2` (stereo not given) gave TDP1 inh 10.5%.
`COC(=O)c1cn(C(=O)c2cccc3ccccc23)c2ccccc12` gave TDP1 cell CPT 8.2µM*, TDP1 cell noCPT 9.2µM*, TDP1 inh -1.3%, KAT2A inh -4.8%, PLK1 PBD block -5.1% and VDR inhibitor 1.4%.
`COCC(=O)N(c1c(C)cccc1C)C(C)C(=O)OC` (stereo not given) gave TDP1 cell CPT 2.5%, TDP1 cell noCPT inconclusive, KAT2A inh -7.5% and VDR inhibitor 8.6%.
CC(=O)C1CCC2C3CCC4=CC(=O)CC[C@@]4(C)C3CC[C@]12C (stereo not given in full) was read as TDP1 cell CPT 13µM*, TDP1 cell noCPT 14.6µM*, TDP1 inh 13.0%[56.1 µM], KAT2A inh 1.9% and VDR inhibitor 44.7µM*.
For CCCC1(CC(C)CC)C(=O)NC(=O)NC1=O (stereo not given) the results were TDP1 cell CPT -9.4%, TDP1 cell noCPT -24.1% and PLK1 PBD block 5.7%.
